In PubChem BioAssay:
Active and inactive are the calls of the source.

What was measured:
[1] = tested on: Plasmodium falciparum Sir2 (PF13_0152, Sir2A); assay: pfSir2 binders on small-molecule microarrays, primary screen, biochemical, small-molecule microarray, 635 nm fluorescence (AID 1098); settings: small-molecule microarray binding, fluorescence 635 nm; higher = more signal;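 further: score merges spot fluorescence intensity with its signal-to-noise ratio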
[2] = small-molecule microarray binders of probe aDKK1, primary screen, biochemical, biotinylated probe, 635/667 nm fluorescence (AID 1099); settings: higher = more signal;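 further: score merges 667nm spot fluorescence with signal to noise across triplicate slides; reference of the scale not given here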
[3] = small-molecule microarray binders of probe aCHRDL2, primary screen, biochemical, biotinylated probe, 635/667 nm fluorescence (AID 1100); settings: higher = more signal
[4] = splicing luciferase reporter signal modulators, primary screen, spliceosome inhibition project, cell-based, HEK293, splice +/- reporter (AID 1101); settings: luminescence, 24 h, higher = more signal, called active from +8 up or from −8 down;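 further: HEK293 cells carrying a splicing-competent luciferase reporter gene; test concentration not given here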
[5] = biological target: Fibroblast growth factor 10 (Homo sapiens) (UniProt O15520); assay: FGF10 binders on small-molecule microarrays, primary screen, biochemical, small-molecule microarray, 635 nm fluorescence (AID 1102); settings: FGF10 binding, fluorescence 635 nm, higher = more signal
[6] = tested on: glycogen synthase kinase-3 (GSK3A per assay name; protocol says GSK3B); assay: GSK3 binders on small-molecule microarrays, primary screen, biochemical, small-molecule microarray, 635 nm fluorescence, GSK3A (AID 1103); settings: small-molecule microarray binding, fluorescence 635 nm; higher = more signal; further: the record names both GSK3A and GSK3B
[7] = biological target: Epidermal growth factor receptor (Homo sapiens) (UniProt P00533); assay: EGFR binders on small-molecule microarrays, primary screen, biochemical, small-molecule microarray, 635 nm fluorescence (AID 1104); settings: EGFR binding, higher = more signal;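 further: score merges 667 nm emission intensity with spot signal to noise over triplicate slides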
[8] = biological target: Follistatin-related protein 3 (Homo sapiens) (UniProt O95633); assay: FSTL3 binders on small-molecule microarrays, primary screen, biochemical, small-molecule microarray, 635 nm fluorescence (AID 1105); settings: FSTL3 binding, higher = more signal;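 further: score merges emission near 667 nm and signal to noise per printed spot across three slides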
[9] = biological target: Dickkopf-related protein 1 (Homo sapiens) (UniProt O94907); assay: DKK1 binders on small-molecule microarrays, primary screen, biochemical, small-molecule microarray, 635 nm fluorescence scan (AID 1106); settings: DKK1 binding, higher = more signal;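 further: score merges emission near 667 nm with signal to noise over three replicate slides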
[10] = tested on: Inhibin beta A chain (activin A); assay: INHBA (activin A) binders on microarrays, primary screen, biochemical, small-molecule microarray, 635 nm fluorescence scan (AID 1107); settings: small-molecule microarray binding, higher = more signal;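 further: mouse activin A protein probed at 4.33 µg/mL on printed slides; score merges bound-protein fluorescence near 667 nm with spot signal-to-noise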

Sequence of Dickkopf-related protein 1 (Homo sapiens) (O94907 whole entry, looked up): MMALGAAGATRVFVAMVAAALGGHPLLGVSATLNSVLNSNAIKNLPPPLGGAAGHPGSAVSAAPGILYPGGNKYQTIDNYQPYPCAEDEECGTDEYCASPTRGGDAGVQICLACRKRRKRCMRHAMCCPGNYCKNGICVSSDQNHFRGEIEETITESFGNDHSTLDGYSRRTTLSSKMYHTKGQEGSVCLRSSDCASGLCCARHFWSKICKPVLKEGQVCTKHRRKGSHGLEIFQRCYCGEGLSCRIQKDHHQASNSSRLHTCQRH
Sequence of Epidermal growth factor receptor (Homo sapiens) (P00533 whole entry, looked up): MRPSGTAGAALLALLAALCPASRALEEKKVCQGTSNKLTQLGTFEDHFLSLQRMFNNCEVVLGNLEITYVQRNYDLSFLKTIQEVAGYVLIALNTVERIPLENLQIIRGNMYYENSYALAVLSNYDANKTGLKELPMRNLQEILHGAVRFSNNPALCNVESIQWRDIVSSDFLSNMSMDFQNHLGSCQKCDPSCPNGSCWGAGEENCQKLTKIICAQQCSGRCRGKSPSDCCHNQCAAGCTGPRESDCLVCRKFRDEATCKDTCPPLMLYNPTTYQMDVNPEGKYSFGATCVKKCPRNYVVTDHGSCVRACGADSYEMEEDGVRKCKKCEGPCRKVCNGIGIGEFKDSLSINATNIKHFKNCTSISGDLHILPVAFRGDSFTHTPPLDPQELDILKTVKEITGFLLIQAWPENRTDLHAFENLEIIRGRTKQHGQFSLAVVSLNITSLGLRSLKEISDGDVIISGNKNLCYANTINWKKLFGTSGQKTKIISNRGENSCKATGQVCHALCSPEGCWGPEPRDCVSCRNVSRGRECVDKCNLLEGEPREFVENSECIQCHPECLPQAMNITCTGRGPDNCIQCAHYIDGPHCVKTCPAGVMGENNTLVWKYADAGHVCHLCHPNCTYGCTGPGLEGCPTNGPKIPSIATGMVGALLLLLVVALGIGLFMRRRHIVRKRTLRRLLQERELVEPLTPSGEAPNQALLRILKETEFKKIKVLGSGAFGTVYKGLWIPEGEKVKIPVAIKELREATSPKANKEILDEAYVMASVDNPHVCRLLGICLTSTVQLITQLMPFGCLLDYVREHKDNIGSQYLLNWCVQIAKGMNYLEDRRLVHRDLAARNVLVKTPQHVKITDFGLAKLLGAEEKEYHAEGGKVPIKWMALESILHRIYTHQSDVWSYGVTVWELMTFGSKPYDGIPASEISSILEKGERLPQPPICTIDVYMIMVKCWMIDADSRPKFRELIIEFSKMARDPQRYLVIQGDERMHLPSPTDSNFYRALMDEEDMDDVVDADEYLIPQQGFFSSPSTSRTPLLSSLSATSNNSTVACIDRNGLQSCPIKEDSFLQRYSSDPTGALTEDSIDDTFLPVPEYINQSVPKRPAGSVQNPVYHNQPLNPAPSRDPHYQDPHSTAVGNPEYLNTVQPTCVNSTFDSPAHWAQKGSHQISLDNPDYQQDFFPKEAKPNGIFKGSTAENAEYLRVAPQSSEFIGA
Sequence of Follistatin-related protein 3 (Homo sapiens) (O95633 whole entry, looked up): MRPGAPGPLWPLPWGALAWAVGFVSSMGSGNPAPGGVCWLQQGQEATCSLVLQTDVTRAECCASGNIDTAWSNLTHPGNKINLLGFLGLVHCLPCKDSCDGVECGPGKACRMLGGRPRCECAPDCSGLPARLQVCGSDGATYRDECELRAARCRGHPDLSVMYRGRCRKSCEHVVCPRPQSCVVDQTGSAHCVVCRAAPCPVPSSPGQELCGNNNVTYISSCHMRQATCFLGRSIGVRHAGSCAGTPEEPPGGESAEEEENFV
Sequence of Fibroblast growth factor 10 (Homo sapiens) (O15520 whole entry, looked up): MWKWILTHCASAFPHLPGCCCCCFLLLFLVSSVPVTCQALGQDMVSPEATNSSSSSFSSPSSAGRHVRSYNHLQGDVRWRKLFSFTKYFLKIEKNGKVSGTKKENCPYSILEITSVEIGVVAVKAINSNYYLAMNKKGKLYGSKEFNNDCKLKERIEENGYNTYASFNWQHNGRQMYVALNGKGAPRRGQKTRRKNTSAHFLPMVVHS

Compound	composite z-score [1]	composite z-score [2]	composite z-score [3]	z-score [4]	composite z-score [5]	composite z-score [6]	composite z-score [7]	composite z-score [8]	composite z-score [9]	composite z-score [10]
O=C1[C@H]2[C@H]3[C@H](O)[C@H](O)CC(=NOCc4ccccc4)[C@@H]3CC[C@H]2C(=O)N1c1ccc(F)cc1F	0.0102	-0.376	-0.554	-1.29 (inactive)	0.224	-0.0906	0.208	0.286	0.347	-0.178
CCOC(=O)NN=C1C[C@@H](O)[C@@H](O)[C@@H]2[C@@H]3C(=O)N(c4cccc(Oc5ccccc5)c4)C(=O)[C@@H]3CC[C@@H]12	0.933	-0.27	-0.187	0.0999 (inactive)	1.13	-0.652	0.164	-0.329	-0.313	-0.237
CCCNC(=O)OC[C@H]1O[C@H](CCON=C(C)CCC(=O)OC[C@H]2O[C@H](c3ccccc3)C=C[C@@H]2Oc2ccc(OC)cc2)C=C[C@@H]1Oc1ccc(OC)cc1	0.452	-0.183	-0.207	0.358 (inactive)	-0.445	-1.49	-0.239	-0.31	0.0289	0.844
C#CCCCON=C1[C@H]2CCn3c(=O)n(-c4ccccc4)c(=O)n3[C@H]2[C@H](O)[C@@H]2O[C@H]12	0.164	0.238	-0.615	-1.65 (inactive)	0.291	0.621	0.537	0.725	0.521	0.127
C#CCCCON=C1C[C@@H](O)[C@@H](O)[C@@H]2[C@@H]3C(=O)N(c4cccc(Oc5ccccc5)c4)C(=O)[C@@H]3CC[C@H]12	1.06	-0.406	0.155	-0.558 (inactive)	-0.948	-1.56	-0.356	-0.845	-0.557	-0.69
O=C1C[C@@H](O)[C@@H](O)[C@@H]2[C@@H]3C(=O)N(C[C@@H]4CCCO4)C(=O)[C@@H]3CC[C@@H]12	0.495	-0.185	-0.7	-0.0639 (inactive)	0.612	0.718	0.573	0.761	0.823	-0.0076
CC(C)CON=C1C[C@@H](O)[C@@H](O)[C@@H]2[C@@H]3C(=O)N(c4cccc(Oc5ccccc5)c4)C(=O)[C@@H]3CC[C@@H]12	1.13	-0.277	-0.446	-1.24 (inactive)	0.746	0.789	0.368	0.348	0.195	-0.163
CC(=O)Nc1ccc([C@@H]2N[C@H](C(=O)O)CC[C@H]2C)cc1	0.136	-0.108	-0.401	0.303 (inactive)	0.32	0.461	0.546	0.409	0.444	0.133
COc1ccc(O[C@@H]2[C@H](O)CO[C@H]2C=Cc2ccccc2)cc1	0.1	-0.274	-0.379	-0.878 (inactive)	0.0279	-0.0395	-0.033	-0.267	-0.275	0.799
COC(=O)[C@H](C)NC(=O)CCC1CC(OC(=O)NCc2ccc3c(c2)OCO3)CC2(CCCC(COC(=O)NCC3CCCCC3)O2)O1 (stereo not given in full)	0.74	-0.21	-0.647	0.507 (inactive)	1.29	0.98	0.621	1.07	0.822	-0.144
COC(=O)[C@H](C)NC(=O)CCC1CC(OC(=O)NCc2ccc3c(c2)OCO3)CC2(CCCC(COC(=O)NCCc3ccccc3OC)O2)O1 (stereo not given in full)	0.417	-0.037	-0.24	-0.293 (inactive)	0.0774	0.0268	-0.102	-0.108	-0.253	-0.28
C[C@H]1CC[C@H]2C(=O)OC(CO)CN2[C@@H]1c1ccc(Br)cc1 (stereo not given in full)	-0.273	-0.28	-0.0574	-0.522 (inactive)	0.0323	-0.536	0.242	-0.34	-0.241	0.757
CCc1cc2c(nc1CC)CCN(CCC(C)=NO[C@H](C)c1cn([C@@H]3COC[C@H]3O)nn1)C2	0.346	-0.156	-0.334	0.212 (inactive)	0.189	0.229	0.545	0.433	0.611	0.468
Cc1ccc(S(=O)(=O)N[C@@H]2COC(=O)[C@@H](C)COC(=O)CC=C[C@H]2C)cc1	0.154	-0.324	-0.352	0.00914 (inactive)	0.424	0.513	0.545	0.66	0.56	0.13
COC(=O)[C@H]1O[C@@H](c2c(OC)c(OC)c(C)c(OC)c2OC)[C@H](C)[C@@H](O)[C@H]1C	0.209	0.138	0.112	-0.187 (inactive)	0.798	0.824	0.0132	0.89	0.743	-0.311
COc1cccc([C@H]2Oc3ccc(OC)cc3C(=NO[C@H](C)c3cn([C@H](CO)Cc4ccccc4)nn3)[C@@H]2O)c1	-0.42	-0.561	-0.0229	0.397 (inactive)	0.0546	-0.617	-0.0537	-0.0403	-0.28	0.548
COC(=O)CC=C[C@@H](C)[C@@H](C=NO[C@H](C)c1cn([C@H](CO)Cc2ccccc2)nn1)NS(=O)(=O)c1ccc(C)cc1	0.182	0.0644	-0.0281	0.0956 (inactive)	0.532	0.0796	0.264	0.226	0.0568	-0.119
COc1ccc(O[C@H]2C=C[C@@H](c3ccccc3)O[C@@H]2CON=C(C)CCN2CCc3nc(-c4ccccc4)c(-c4ccccc4)cc3C2)cc1	0.51	-0.259	-0.0652	-0.365 (inactive)	-0.156	-0.796	-0.538	0.0193	0.162	0.829
COC(=O)[C@H](C)NC(=O)CCC1CC(OC(=O)NCc2cccc3ccccc23)CC2(CCCC(COC(=O)NCC(c3ccccc3)c3ccccc3)O2)O1 (stereo not given in full)	0.208	-0.0014	-0.523	0.026 (inactive)	0.715	1.27	0.702	0.601	0.386	-0.396
C[n+]1ccc(-c2ccc(CO)cc2)cc1	-1.19	0.116	0.808	1.29 (inactive)	0.747	-0.435	1.51	1.6	0.953	2.16
C=C(C)C(=O)OCC1CN2[C@@H](CC[C@@H](C)[C@@H]2c2ccc(Br)cc2)C(=O)O1 (stereo not given in full)	0.299	-0.201	-0.118	0.411 (inactive)	0.237	0.363	-0.202	0.0267	0.147	-0.0608
COC(=O)CC=C[C@@H](C)[C@@H]1C=C[C@H](O)[C@@H](CO)O1	0.146	-0.0367	-0.48	-0.593 (inactive)	0.666	0.753	0.369	0.559	1.15	0.165
C#CCCCON=C1C[C@@H](O)[C@@H](O)[C@@H]2[C@@H]3C(=O)N(C(C)(C)C)C(=O)[C@@H]3CC[C@H]12	0.115	0.765	1.24	0.233 (inactive)	-0.165	-0.656	-0.0084	-0.866	-0.996	0.615
